Compound activity (PubChem BioAssay)
proKLK7 act – proKLK7 zymogen activators, primary screen, biochemical, fluorescence intensity; purified proKLK7, EDANS-DABCYL substrate fluorescence; 100% is mature enzyme control, 0% vehicle; activation, % at 7 µM; 0.9% of 370,000 active;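 active = activation above the mean of all tested compounds plus 3 SD, computed per campaign excluding outliers beyond control limits, cut at about 13% in these data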
ADAM17 inh – ADAM17 inhibitors, primary screen, biochemical, QFRET. Disintegrin and metalloproteinase domain-containing protein 17 (Homo sapiens), P78536. recombinant ADAM17, EDANS/DABCYL FRET peptide cleavage. inhibition, % at 6.95 µM. 0.83% of 370,000 active;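 active = inhibition above the mean of compounds lying between control limits plus 3 SD, set per campaign, cut at about 8.5% in these data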
ADAM10 inh – human ADAM10 inhibitors, primary screen, biochemical, QFRET, HTS; 0.62% of 370,000 active; AID 720582, 2013; inhibition, % at 7 µM; recombinant ADAM10, EDANS/DABCYL FRET peptide cleavage, 3 h;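 active = inhibition above a per-campaign cutoff equal to the mean of compounds falling between control-based bounds plus 3 SD, cut at about 20% in these data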
Target sequence (O14672 214-748 limits assumed): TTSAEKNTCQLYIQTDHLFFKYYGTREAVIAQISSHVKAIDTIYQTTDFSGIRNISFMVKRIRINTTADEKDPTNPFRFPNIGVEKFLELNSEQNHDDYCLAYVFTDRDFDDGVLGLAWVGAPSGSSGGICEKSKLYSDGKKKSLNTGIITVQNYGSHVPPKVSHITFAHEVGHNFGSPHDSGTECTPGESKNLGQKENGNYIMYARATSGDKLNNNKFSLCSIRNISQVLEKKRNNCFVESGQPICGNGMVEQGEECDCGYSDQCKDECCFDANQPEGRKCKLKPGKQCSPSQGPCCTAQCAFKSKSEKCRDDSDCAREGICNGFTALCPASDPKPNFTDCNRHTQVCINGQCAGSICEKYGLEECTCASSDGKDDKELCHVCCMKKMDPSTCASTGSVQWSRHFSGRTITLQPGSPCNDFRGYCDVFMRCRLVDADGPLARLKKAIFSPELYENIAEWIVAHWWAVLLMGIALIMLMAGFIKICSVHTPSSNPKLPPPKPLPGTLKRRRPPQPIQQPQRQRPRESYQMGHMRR
V-ATPase pHluor – regulators of yeast V-ATPase proton pumping, primary screen, pHLuorin cytosolic pH fluorescence. S. cerevisiae. response, % at 10 µM. 0.37% of 350,000 active; in the data active = response mostly above about 7.3%, no sharp cut-off; inactive = mostly below about 5.4%; note: actives read high
proKLK7 act conf – proKLK7 zymogen activators, confirmation, biochemical, fluorescence intensity, triplicate; 68% of 3,200 active; shares compounds with proKLK7 act; AID 686949, 2013; activation, % at 7 µM; purified proKLK7, EDANS-DABCYL substrate fluorescence; scaled: vehicle 0, mature enzyme 100;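 active = activation, as change over the incubation, above the mean of all tested compounds plus 3 SD, cut at about 13% in these data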
EDANS interfere – EDANS-DABCYL substrate optical interference, artefact control for kallikrein-7 zymogen activator project, biochemical, fluorescence intensity, high throughput; 80% of 3,200 active; no enzyme, 4 h; solvent 0%, active enzyme control 100%; AID 686952, 2013; shares compounds with proKLK7 act; activation, % at 7 µM;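 active = activation above the all-compound mean plus 3 SD, ignoring values outside control-based bounds, cut at about 4.8% in these data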;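 note: value is the 4 h activation minus the activation read at time zero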
K7 EDANS ctr – optically interferes with EDANS-DABCYL fluorescence, kallikrein-7 activator counter-screen; shares compounds with proKLK7 act; EDANS-DABCYL peptide fluorescence interference, no enzyme; EC50, µM; 20% of 250 active;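 active = compounds that raise the fluorescence signal in this interference counterscreen, with EC50 at or below 10 µM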;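 note: intact quenched peptide substrate alone read at 355 nm excitation and 520 nm emission; signal is fluorescence gain from T0 to T4 after four hours at room temperature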
Of the large screens only hits and unclear results are named; the others gave an inactive call (follow-up assays come after a bar, where shown). A selection: hits, their analogues and other compounds. The true share with any hit is near 2.3%.

COc1ccc(-c2nn3c(-c4n[nH]c5c4CCC5)nnc3s2)cc1	none (no result: V-ATPase pHluor)
c1cc2c3c(cccc3c1)C(N1CCOCC1)=N2	proKLK7 act 44.3 | proKLK7 act conf 47.4 | EDANS interfere 46.0
CCCCCCn1c(-c2ccc(Cl)cc2Cl)csc1=Nc1ccccc1	none (no result: V-ATPase pHluor)
Cc1nn(-c2cc(N3CCCCC3)ccc2[N+](=O)[O-])c(=O)c2ccccc12	none
CONC(=O)c1ccc(-c2cccc3nccn23)cc1	proKLK7 act 13 (no result: V-ATPase pHluor) | proKLK7 act conf inactive | EDANS interfere 12
OCc1ccc(-c2cccc3nccn23)cc1	proKLK7 act 16 (no result: V-ATPase pHluor) | proKLK7 act conf 15 | EDANS interfere 14
COc1ccc(C2C=C(c3ccc(Br)cc3)Nc3nc(N4C(=O)CCC4=O)nn32)cc1 (stereo unspecified)	proKLK7 act 29 | proKLK7 act conf inactive | EDANS interfere inactive
CN1CCC(N[C@@H](Cc2c[nH]c3ccccc23)C(=O)NCCCc2ccccc2)(C(=O)NCCc2c[nH]c3ccccc23)CC1	none (no result: proKLK7 act, V-ATPase pHluor)
CCC(C)n1c(=N)c(C#N)cc2c(=O)n3cc(C)ccc3nc21 (stereo unspecified)	none
CCc1cc(=O)oc2c(CNCc3ccc(OC)cc3OC)c(O)c(Cl)cc12	proKLK7 act 44.1 | proKLK7 act conf 70.4 | EDANS interfere 66.8
CCOc1ccc(-n2c(SCC(=O)NCc3ccco3)nc3ccccc3c2=O)cc1	none
Cc1ccc(O)c(C(=O)c2cnn(C(=O)Cc3csc(C)n3)c2)c1	proKLK7 act 19.8 | proKLK7 act conf 53.6 | EDANS interfere 52.7
O=c1oc2c(CN3CCOCC3)c(O)ccc2c2c1CCCC2	proKLK7 act 52 | proKLK7 act conf 69 | EDANS interfere 64
O=c1nc2n(CCO)c3ccccc3cc-2c(=O)[nH]1	proKLK7 act 18 | proKLK7 act conf 48 | EDANS interfere 54
Cc1ccc(OC2CCN(C(=O)[C@@H](Cc3ccccc3)NC(=O)[C@H]3O[C@@H](n4ccc(=O)[nH]c4=O)[C@H](O)[C@@H]3O)CC2)cc1	none (no result: V-ATPase pHluor)
CCOC(=O)C(=NC(C)CC)NNc1cccc(C(F)(F)F)c1 (stereo unspecified)	proKLK7 act 17.2 | proKLK7 act conf 22.2 | EDANS interfere 26.2
CCCn1c(/C=C/c2cc[n+](C)cc2)nc2ccccc21	proKLK7 act 50.5 | proKLK7 act conf 61.0 | EDANS interfere 72.2
CC(C)(C)S(=O)(=O)N1C[C@H]2CC(=O)C=C2[C@@H]1CCO	none (no result: V-ATPase pHluor)
COC(=O)C(C)Oc1ccc2cc(-c3ccccc3)c(=O)oc2c1 (stereo unspecified)	proKLK7 act 16.1 | proKLK7 act conf 64.5 | EDANS interfere 44.4 | K7 EDANS ctr inactive
CCOc1c2ccoc2nc2c(OC)c(OC)ccc12	proKLK7 act 13 | proKLK7 act conf inactive | EDANS interfere 14
CCCN1Cc2cc(OC)ccc2-c2ccccc2S1(=O)=O	none
N#Cc1cc(Cl)c(N2CCOCC2)cc1C#N	none
Cc1ccc(S(=O)(=O)NC[C@H]2CN(S(=O)(=O)c3ccc(C)cc3)[C@@H](Cc3ccccc3)CO2)cc1	none (no result: proKLK7 act, V-ATPase pHluor)
COC(=O)[C@]12C[C@H](CC(=O)NCc3cccc(C(F)(F)F)c3)C(=O)N(Cc3cccc4ccccc34)C1=C[C@H](C1CCCC1)O[C@@H]2C	none (no result: V-ATPase pHluor)
COC(=O)[C@]12C[C@H](CC(=O)N3CCC(c4ccccc4)CC3)C(=O)N(CCc3ccc(OC)c(OC)c3)C1=C[C@H](COCc1ccccc1)O[C@@H]2C	none (no result: V-ATPase pHluor)
CC1CC(Nc2cccc(O)c2)=CC(=O)O1 (stereo unspecified)	proKLK7 act 13 | proKLK7 act conf inactive | EDANS interfere inactive
Cc1sc2nc3ccc(NCc4ccco4)nn3c(=O)c2c1C	proKLK7 act 17.1 | proKLK7 act conf 74.2 | EDANS interfere 69.7
